In PubChem BioAssay (NCI) one finds growth inhibition data, which are given here for 8 compounds.

This experiment can be described thus: NCI Yeast Anticancer Drug Screen. Data for the mgt1 strain (AID 153). To be noted: S. cerevisiae mgt1 mutant growth inhibition, active compounds read high. As to the method: Growth inhibition of yeast strains with defined genetic alterations is measured as a screen for potential anti-cancer activity. Selected strains with alterations in DNA damage repair or cell cycle control were exposed to compounds and growth inhibition was measured relative to vehicle treated controls. The strain used in this assay is mgt1

Compounds without any hit were thinned out: in the full panel of roughly 79,000, 15% have a hit. Unmarked numbers belong to inactive results. Calls of active or inactive are those of the source. No stated cut-off is given here; in the data, active means growth inhibition above about 70%; inactive means the rest.

Regarding `O=C(Nc1ccccc1)OCCc1ccc(Cl)c(Cl)c1`, the growth inhibition (at 1.2 µM) is -4%; the growth inhibition (at 3.7 µM) is -4%; the growth inhibition (at 11.0 µM) is 7%; the growth inhibition (at 33.0 µM) is 14%; the growth inhibition (at 100.0 µM) was 37%.
As to `Cc1ccc(Nc2nc3c(=O)n(C)c(=O)n(C)c3nc2Nc2ccc(C)cc2)cc1`, the growth inhibition is -2% (at 1.2 µM); -4% (at 3.7 µM); -4% (at 11.0 µM); 11% (at 33.0 µM); -2% (at 100.0 µM).
With `c1ccc2c(c1)c1ncccc1c1nccnc21`, the growth inhibition (at 1.2 µM) was -2%; the growth inhibition (at 3.7 µM) is 0%; the growth inhibition (at 11.0 µM) is -2%; the growth inhibition (at 33.0 µM) is -2%; the growth inhibition (at 100.0 µM) is -2%.
For the compound `O=C1CSc2cc([N+](=O)[O-])ccc2N1`, the growth inhibition is, setting by setting: (at 1.2 µM) 0%; (at 3.7 µM) 3%; (at 11.0 µM) -3%; (at 33.0 µM) -8%; (at 100.0 µM) 3%.
On to `O=C(CCCN1CCC(O)(c2ccc(Cl)cc2)CC1)c1ccc(F)cc1`, for which the growth inhibition was 17% (at 1.2 µM); 30% (at 3.7 µM); 40% (at 11.0 µM); 58% (at 33.0 µM); 65% (at 100.0 µM).
On the same counts, the results for `CC(=O)Nc1ccc(/C=C(\C#N)c2ccc(C)cc2)cc1` are -6%, -16%, -17%, -10% and -13%.
Take `CCC/C(Cl)=N\OC(=O)Nc1ccc(Br)cc1`: the growth inhibition is, setting by setting: (at 1.2 µM) 9%; (at 3.7 µM) 16%; (at 11.0 µM) 82% (active); (at 33.0 µM) 98% (active); (at 100.0 µM) 99% (active).
Regarding `CCNc1nnc(CSc2nc(-c3ccccc3)c(-c3ccccc3)[nH]2)s1`, the growth inhibition runs as follows: (at 1.2 µM) -9%; (at 3.7 µM) -11%; (at 11.0 µM) -18%; (at 33.0 µM) 87% (active); (at 100.0 µM) 73% (active).
